Assay results taken from the supplement of paper PMC10849652.
Targets with a hit are over-represented here; the source holds about 7,900 in all. About 0.6% of all pairs of compound and target were hits. Unmarked numbers belong to inactive results.

Assays:
Experiment in all cases: log2 fold change, soluble protein after heating vs DMSO (PISA); higher = thermal stabilisation; K562 cells, 10 uM, 30 min; active = over 0.2 and 3.5 SD of the protein, either way, in both replicates (recomputed)
[1] = compound: CC[C@@H]1C(=O)N(C)c2cnc(Nc3ccc(C(=O)NC4CCN(C)CC4)cc3OC)nc2N1C1CCCC1
Method in brief: (§1)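 K562 cells (2×10^6 cells/mL) were treated with 10 μM compound for 30 min, and aliquots were heated for 3 min over 48°C-58°C. Pooled aliquots were extracted in PBS with 0.5% NP-40 at 4°C, and the supernatant after 21,000xg for 90 min was measured by TMTpro 16plex LC-MS/MS with channel sums equalised. Reported thermal stability, relative to control samples and from duplicates, is a log2 fold change.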

[2] = compound: CC[C@@H]1C(=O)N(C)c2cnc(Nc3ccc(C(=O)N[C@H]4CC[C@H](N5CCN(CC6CC6)CC5)CC4)cc3OC)nc2N1C(C)C [volasertib]
Method in brief: as §1

[3] = compound: CC[C@H](C)N1C=C(C2=C(C=C(C=C21)C3=CN=C(C=C3)N4CCNCC4)C(=O)NCC5=C(C=C(NC5=O)C)C)C
Method in brief: as §1

[4] = compound: CC[C@H](C)[C@@H](C(=O)N[C@@H]([C@@H](C)O)C(=O)N[C@@H](CC(C)C)C(=O)[C@]1(CO1)C)NC(=O)[C@H]([C@@H](C)CC)N(C)C(=O)C [epoxomicin]
Method in brief: as §1

[5] = compound: CCn1c(C(=O)N(C2CC2)C2CC2)cc2c3c(ncn3C)c(Nc3cc(C)n(C)n3)nc21
Method in brief: as §1

[6] = compound: CCn1cc(-c2ccnc3[nH]c(-c4cccc(CN(C)C)c4)cc23)c(-c2ccc(NC(=O)N(C)C)cc2)n1
Method in brief: as §1

[7] = compound: CN(C)CC(=O)Nc1ccc2[nH]c(=O)c3ccccc3c2c1
Method in brief: as §1

[8] = compound: CN(CCOC1=CC=C(C=C1)C[C@H]2C(=O)NC(=O)S2)C3=CC=CC=N3 (racemic) [rosiglitazone]
Method in brief: as §1

[9] = compound: CN1C2=C(C3=C1C(=O)N(N=C3)CC4=CC(=CC=C4)N)SC(=C2)S(=O)C
Method in brief: as §1

[10] = compound: CN1CCC(CNc2ccc3ncc(-c4cccc(OC(F)(F)F)c4)n3n2)CC1
Method in brief: as §1

Sequence of UniProt O00291 (O00291 whole entry, looked up): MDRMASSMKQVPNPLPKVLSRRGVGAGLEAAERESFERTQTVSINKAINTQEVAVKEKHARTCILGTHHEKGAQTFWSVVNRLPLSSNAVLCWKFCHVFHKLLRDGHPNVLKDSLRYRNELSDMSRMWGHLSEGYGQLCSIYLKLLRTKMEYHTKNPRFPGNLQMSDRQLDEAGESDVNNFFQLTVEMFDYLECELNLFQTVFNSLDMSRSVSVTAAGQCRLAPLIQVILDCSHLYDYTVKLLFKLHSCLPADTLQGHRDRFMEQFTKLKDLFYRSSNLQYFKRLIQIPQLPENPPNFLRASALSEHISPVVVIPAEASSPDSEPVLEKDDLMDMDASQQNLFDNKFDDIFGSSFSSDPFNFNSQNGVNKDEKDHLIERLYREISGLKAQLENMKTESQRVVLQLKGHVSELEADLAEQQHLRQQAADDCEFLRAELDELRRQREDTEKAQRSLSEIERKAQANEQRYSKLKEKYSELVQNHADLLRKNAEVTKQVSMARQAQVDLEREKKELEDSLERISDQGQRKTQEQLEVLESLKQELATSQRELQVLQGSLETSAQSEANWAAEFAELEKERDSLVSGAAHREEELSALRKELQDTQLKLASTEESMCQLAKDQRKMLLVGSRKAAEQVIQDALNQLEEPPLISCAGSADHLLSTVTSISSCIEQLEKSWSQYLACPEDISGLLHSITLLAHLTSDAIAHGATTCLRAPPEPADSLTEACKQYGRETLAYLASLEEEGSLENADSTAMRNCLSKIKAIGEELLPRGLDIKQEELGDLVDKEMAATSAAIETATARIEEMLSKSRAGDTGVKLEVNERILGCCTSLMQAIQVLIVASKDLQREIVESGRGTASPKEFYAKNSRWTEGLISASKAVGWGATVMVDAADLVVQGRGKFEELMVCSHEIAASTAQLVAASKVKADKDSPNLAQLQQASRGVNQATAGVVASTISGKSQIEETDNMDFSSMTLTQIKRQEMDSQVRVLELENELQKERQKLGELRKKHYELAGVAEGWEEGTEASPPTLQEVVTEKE
Sequence of UniProt Q86UL3 (Q86UL3 whole entry, looked up): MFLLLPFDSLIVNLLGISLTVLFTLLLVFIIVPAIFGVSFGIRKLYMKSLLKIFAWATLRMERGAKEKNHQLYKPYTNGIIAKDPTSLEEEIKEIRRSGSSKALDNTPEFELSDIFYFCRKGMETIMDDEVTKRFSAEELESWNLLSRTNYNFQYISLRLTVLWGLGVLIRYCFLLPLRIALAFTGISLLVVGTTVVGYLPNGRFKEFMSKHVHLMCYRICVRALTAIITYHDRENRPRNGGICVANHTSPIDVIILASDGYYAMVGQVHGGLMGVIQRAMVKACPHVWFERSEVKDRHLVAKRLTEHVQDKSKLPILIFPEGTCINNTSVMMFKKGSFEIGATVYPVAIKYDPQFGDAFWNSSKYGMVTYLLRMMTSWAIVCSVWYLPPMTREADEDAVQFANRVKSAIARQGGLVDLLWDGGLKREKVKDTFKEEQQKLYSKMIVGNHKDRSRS
Sequence of UniProt Q658Y4 (Q658Y4 whole entry, looked up): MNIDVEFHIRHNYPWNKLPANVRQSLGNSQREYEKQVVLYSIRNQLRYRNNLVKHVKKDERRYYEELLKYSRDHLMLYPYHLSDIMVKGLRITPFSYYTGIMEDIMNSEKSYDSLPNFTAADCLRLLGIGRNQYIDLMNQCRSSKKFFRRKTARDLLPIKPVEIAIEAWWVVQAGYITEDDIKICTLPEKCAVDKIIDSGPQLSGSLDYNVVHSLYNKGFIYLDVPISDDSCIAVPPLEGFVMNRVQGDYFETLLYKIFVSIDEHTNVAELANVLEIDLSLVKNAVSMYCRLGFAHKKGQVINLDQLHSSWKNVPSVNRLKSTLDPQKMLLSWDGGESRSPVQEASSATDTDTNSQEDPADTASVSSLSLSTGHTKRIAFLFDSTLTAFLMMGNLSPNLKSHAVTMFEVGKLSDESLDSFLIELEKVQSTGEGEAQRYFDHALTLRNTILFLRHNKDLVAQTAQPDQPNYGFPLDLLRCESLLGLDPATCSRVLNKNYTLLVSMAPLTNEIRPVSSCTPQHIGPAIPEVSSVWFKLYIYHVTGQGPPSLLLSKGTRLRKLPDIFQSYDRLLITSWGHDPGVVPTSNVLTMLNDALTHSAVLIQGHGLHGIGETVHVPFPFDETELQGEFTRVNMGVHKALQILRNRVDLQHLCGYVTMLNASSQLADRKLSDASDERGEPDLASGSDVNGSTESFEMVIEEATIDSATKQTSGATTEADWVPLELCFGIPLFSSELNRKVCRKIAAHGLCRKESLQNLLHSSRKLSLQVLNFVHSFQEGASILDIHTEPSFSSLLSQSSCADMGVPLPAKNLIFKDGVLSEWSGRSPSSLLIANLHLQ
Sequence of UniProt Q96JB3 (Q96JB3 whole entry, looked up): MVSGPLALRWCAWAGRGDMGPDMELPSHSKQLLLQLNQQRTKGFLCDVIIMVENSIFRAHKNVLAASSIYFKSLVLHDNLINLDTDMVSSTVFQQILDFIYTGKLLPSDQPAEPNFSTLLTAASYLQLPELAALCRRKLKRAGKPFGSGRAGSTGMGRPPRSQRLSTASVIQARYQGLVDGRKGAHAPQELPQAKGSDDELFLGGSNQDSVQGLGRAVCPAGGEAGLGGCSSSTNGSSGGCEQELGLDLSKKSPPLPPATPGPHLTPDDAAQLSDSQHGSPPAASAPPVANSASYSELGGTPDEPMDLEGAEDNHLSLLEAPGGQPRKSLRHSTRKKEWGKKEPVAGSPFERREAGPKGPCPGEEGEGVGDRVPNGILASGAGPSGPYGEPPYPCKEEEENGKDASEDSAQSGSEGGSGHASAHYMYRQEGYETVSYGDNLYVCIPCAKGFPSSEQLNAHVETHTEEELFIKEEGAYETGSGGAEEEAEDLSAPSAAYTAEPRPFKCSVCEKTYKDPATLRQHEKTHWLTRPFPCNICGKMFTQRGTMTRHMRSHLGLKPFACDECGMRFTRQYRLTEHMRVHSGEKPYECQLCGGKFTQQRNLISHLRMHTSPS
Sequence of UniProt Q5JWF2 (Q5JWF2 whole entry, looked up): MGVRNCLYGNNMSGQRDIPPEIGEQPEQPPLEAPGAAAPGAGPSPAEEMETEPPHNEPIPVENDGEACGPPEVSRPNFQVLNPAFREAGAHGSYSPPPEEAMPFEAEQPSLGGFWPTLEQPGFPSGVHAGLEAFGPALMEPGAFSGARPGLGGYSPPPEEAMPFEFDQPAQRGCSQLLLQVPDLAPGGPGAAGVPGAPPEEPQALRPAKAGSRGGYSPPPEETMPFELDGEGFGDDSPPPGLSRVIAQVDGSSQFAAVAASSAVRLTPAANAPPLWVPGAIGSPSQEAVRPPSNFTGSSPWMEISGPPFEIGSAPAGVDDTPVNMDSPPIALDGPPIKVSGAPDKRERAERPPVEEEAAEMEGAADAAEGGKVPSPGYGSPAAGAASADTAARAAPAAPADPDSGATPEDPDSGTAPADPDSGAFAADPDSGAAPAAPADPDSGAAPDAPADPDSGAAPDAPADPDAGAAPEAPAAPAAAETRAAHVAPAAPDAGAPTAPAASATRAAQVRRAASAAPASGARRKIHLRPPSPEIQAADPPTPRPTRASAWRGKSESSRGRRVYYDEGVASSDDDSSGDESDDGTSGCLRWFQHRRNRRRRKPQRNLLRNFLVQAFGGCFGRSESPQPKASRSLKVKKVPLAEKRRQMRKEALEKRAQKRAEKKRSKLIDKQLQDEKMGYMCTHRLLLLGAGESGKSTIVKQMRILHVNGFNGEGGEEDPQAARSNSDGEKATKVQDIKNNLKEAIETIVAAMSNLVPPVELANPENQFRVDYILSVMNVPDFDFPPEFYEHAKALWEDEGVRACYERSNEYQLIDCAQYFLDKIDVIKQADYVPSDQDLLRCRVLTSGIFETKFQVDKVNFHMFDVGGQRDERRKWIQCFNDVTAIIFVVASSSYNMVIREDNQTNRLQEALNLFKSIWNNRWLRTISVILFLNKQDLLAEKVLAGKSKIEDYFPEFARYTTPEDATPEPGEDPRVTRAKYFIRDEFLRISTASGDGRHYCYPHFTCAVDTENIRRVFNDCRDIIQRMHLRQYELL
Sequence of UniProt Q86VQ1 (Q86VQ1 whole entry, looked up): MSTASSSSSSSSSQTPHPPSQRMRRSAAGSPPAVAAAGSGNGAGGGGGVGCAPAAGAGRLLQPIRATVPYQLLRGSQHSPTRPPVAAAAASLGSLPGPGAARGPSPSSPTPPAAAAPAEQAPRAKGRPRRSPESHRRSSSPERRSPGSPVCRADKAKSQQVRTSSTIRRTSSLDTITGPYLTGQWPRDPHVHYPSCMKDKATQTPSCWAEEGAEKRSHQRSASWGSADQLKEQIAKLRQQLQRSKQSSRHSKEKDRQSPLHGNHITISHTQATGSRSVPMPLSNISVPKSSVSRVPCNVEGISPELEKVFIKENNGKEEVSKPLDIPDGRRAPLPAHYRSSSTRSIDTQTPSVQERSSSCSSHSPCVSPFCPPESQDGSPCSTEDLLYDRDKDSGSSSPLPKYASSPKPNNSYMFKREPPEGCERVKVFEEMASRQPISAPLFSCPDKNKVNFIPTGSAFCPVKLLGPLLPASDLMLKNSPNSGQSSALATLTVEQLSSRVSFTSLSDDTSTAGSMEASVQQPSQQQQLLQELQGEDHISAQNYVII
Sequence of UniProt Q9BUP3 (Q9BUP3 whole entry, looked up): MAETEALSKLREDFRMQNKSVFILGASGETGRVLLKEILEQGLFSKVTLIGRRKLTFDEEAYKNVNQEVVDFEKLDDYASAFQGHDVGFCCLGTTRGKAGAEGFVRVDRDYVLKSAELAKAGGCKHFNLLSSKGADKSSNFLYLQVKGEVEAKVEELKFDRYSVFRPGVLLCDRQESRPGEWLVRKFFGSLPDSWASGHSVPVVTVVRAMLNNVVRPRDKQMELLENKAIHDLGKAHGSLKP
Sequence of UniProt Q9Y3D6 (Q9Y3D6 whole entry, looked up): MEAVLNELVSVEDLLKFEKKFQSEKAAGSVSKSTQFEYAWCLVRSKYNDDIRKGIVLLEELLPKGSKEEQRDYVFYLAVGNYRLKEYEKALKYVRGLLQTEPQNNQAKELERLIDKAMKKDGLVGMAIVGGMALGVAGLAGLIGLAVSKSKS

Row | Target | log2 fold change [1] | log2 fold change [2] | log2 fold change [3] | log2 fold change [4] | log2 fold change [5] | log2 fold change [6] | log2 fold change [7] | log2 fold change [8] | log2 fold change [9] | log2 fold change [10]
1 | HNRNPF (UniProt P52597) | -0.049 | -0.587 (active) | 0.128 | 0.009 | -0.066 | -0.027 | 0.051 | 0.037 | 0.052 | -0.153
2 | HIP1 (UniProt O00291) | 0.027 | -0.23 | -0.095 | 0.085 | 0.005 | 0.031 | -0.045 | -0.007 | -0.063 | -0.148
3 | GTF3C4 (UniProt Q9UKN8) | -0.002 | -0.263 (active) | 0.001 | -0.001 | -0.003 | -0.003 | -0.024 | 0.012 | 0.007 | 0
4 | GNAI3 (UniProt P08754) | 0.089 | 0.147 | -0.011 | 0.014 | 0.036 | -0.071 | -0.012 | -0.101 | -0.046 | 0.075
5 | GYS1 (UniProt P13807) | 0.229 | 0.224 | 0.059 | -0.034 | 0.069 | 0.139 | 0.029 | -0.1 | 0.364 | 0.123
6 | HAT1 (UniProt O14929) | -0.185 | -0.313 (active) | 0.02 | 0.035 | 0.014 | -0.057 | -0.007 | 0.049 | -0.081 | 0.026
7 | HIC2 (UniProt Q96JB3) | 0.028 | -0.19 | 0.032 | -0.134 | 0.126 | 0.128 | -0.035 | -0.185 | 0.164 | -0.006
8 | HAUS4 (UniProt Q9H6D7) | -0.138 | -0.027 | 0.123 | -0.391 | -0.04 | 0.032 | -0.072 | 0.027 | 0.246 | 0.049
9 | HSPA8 (UniProt E9PK54) | 0.041 | 0.213 | -0.003 | -0.252 | 0.03 | 0.131 | -0.06 | 0.042 | 0.11 | 0.128
10 | GYG1 (UniProt P46976) | 0.107 | 0.338 | 0 | -0.104 | 0.011 | -0.045 | 0.019 | -0.045 | 0.016 | -0.011
11 | FERMT3 (UniProt Q86UX7) | -0.07 | -0.262 (active) | 0.053 | 0.019 | -0.018 | -0.04 | 0.045 | 0.059 | -0.021 | -0.149
12 | HMGN2 (UniProt P05204) | -0.083 | 0.073 | -0.109 | -0.082 | 0.054 | -0.041 | -0.081 | -0.041 | 0.02 | 0.071
13 | HNRNPC isoform 2 (UniProt P07910) | 0.238 | 0.276 | 0.017 | -0.423 | -0.19 | 0.147 | -0.151 | -0.129 | 0.467 | -0.067
14 | GNAS (UniProt Q5JWF2) | 0.125 | 0.164 | 0.032 | 0.011 | 0.016 | 0 | -0.02 | 0.006 | -0.03 | 0.057
15 | IFI30 (UniProt P13284) | -0.443 (active) | -0.436 (active) | 0.038 | -0.014 | -0.096 | -0.098 | -0.021 | -0.061 | -0.06 | -0.448 (active)
16 | IFRD1 (UniProt O00458) | 0.107 | -0.015 | -0.14 | 0.053 | 0.019 | -0.016 | -0.143 | 0 | -0.097 | 0.297
17 | GPAT4 (UniProt Q86UL3) | -0.042 | -0.046 | -0.036 | 0.063 | -0.01 | -0.039 | 0.029 | 0.008 | -0.063 | 0.143
18 | FBXO42 (UniProt Q6P3S6) | 0.093 | 0.011 | 0.028 | 0.056 | -0.031 | 0.002 | -0.019 | 0.027 | 0.032 | 0.021
19 | HTATIP2 isoform 3 (UniProt Q9BUP3) | -0.029 | -0.168 | 0.035 | 0.008 | 0.02 | -0.013 | 0.009 | -0.025 | -0.016 | -0.148
20 | FEN1 (UniProt P39748) | -0.073 | -0.037 | 0.086 | 0.109 | -0.13 | -0.174 | 0.155 | 0.17 | -0.057 | -0.283
21 | HIST2H3A (UniProt Q71DI3) | -0.206 | 0.111 | -0.023 | -0.003 | -0.185 | 0.315 | -0.124 | 0.011 | 0.56 | 0.09
22 | FIS1 (UniProt Q9Y3D6) | 0.005 | 0.046 | -0.023 | -0.002 | 0.025 | 0.008 | 0.01 | 0.016 | -0.189 | -0.075
23 | FECH isoform 2 (UniProt P22830) | 0.399 | 0.368 | 0.037 | -0.088 | 0.251 | 0.203 | 0.001 | 0 | -0.123 | 0.163
24 | FKBP7 (UniProt Q9Y680) | 0.035 | 0.021 | 0.015 | -0.04 | 0.003 | 0.026 | -0.042 | -0.054 | -0.001 | 0.191
25 | FAM91A1 (UniProt Q658Y4) | 0.062 | 0.221 | -0.007 | -0.675 (active) | -0.08 | -0.015 | -0.003 | 0.037 | 0.001 | 0.233 (active)
26 | GBF1 (UniProt Q92538) | -0.086 | -0.474 (active) | 0.059 | -0.007 | -0.07 | -0.013 | 0.069 | 0.081 | 0.081 | -0.212
27 | GLS (UniProt O94925) | -0.271 | -0.366 (active) | 0.142 | 0.151 | -0.026 | -0.051 | 0.103 | 0.085 | -0.085 | -0.241
28 | HP1BP3 (UniProt Q5SSJ5) | 0.122 | 0.054 | -0.11 | -0.016 | -0.015 | 0.013 | 0.046 | -0.037 | 0.126 | 0.038
29 | GLA (UniProt P06280) | -0.449 (active) | -0.911 (active) | 0.002 | 0.026 | 0.016 | 0.03 | -0.001 | -0.07 | 0.005 | -0.535 (active)
30 | GLCCI1 (UniProt Q86VQ1) | -0.048 | 0.108 | 0.15 | -0.022 | 0.087 | 0.088 | -0.035 | -0.053 | -0.023 | -0.328 (active)
